Compound activity from PubChem BioAssay.
An excerpt weighted towards active compounds, which were near 18% of everything screened.
DT40 TDP1 CPT – growth inhibition of DT40 Tdp1-/-;hTDP1 cells with camptothecin (screen for TDP1 inhibitors); AID 686979; Potency, µM (titrated, usually from 46.2 µM), for inactives: top-dose activity change, negative = growth inhibition, most hits filed as inhibitors; chicken DT40 Tdp1-/-;hTDP1 cells + 20 nM CPT, ATP luminescence, 48 h; actives 12% (n = 420,000); further: potency means the concentration at half of the fitted maximal effect; nearly all actives have a fitted effect of over 55% in size
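Cell growth measured by CellTiter-Glo luminescence after a minimum 48 h, 37 C compound exposure with 20 nM CPT in Tdp1-knockout DT40 cells stably expressing hTDP1, seeded 400/well; qHTS titration format.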
IL1B secr inh – inflammasome signaling inhibition, IL-1 beta readout; THP-1 LPS/ATP IL-1B secretion, AlphaLISA, 16 h; stronger effect = lower value; activity change, % at 57.5 µM; actives 4.7% (n = 360,000); AID 743279; in the data active means activity change below about -50%; inconclusive means mostly about -30% to -49%
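Secreted IL-1B measured by AlphaLISA bead assay after 16 h compound exposure of THP-1 cells; compounds (final up to 57.5 uM) added 1 h before LPS (250 ng/mL) and ATP (1.25 mM) stimulation; lower signal means less secretion.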
TDP1 cell noCPT – qHTS for Inhibitors of human tyrosyl-DNA phosphodiesterase 1 (TDP1): qHTS in cells in absence of CPT. Potency, µM (highest dose often 46.2 µM), inactives show at the highest dose activity change, negative = growth inhibition, most hits filed as inhibitors. actives 15% (n = 420,000). DT40 Tdp1-/- hTDP1 cells, no CPT, ATP luminescence, 48 h. AID 686978, 2013; further: potency means the concentration at half of the fitted maximal effect; nearly all actives have a fitted effect of over 55% in size
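A cellular qHTS used chicken DT40 cells lacking endogenous Tdp1 but carrying stably transfected human TDP1. Compounds were applied without camptothecin, and cell growth kinetics were judged by ATP-dependent luminescence after ≥48 hr.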
Six1-Eya2 inh – blocks human Six1 binding to Eya2 | actives 0.56% (n = 360,000) | Q15475+O00167 | activity change, % (no concentration beside the values) | AlphaScreen GST-Six1/His-Eya2 binding, biochemical; stronger effect = lower value; in the data active means activity change below about -65%; inconclusive means mostly about -30% to -63%
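Homogeneous AlphaScreen proximity assay pairing GST-Six1 with His-tagged Eya2 (added as 5X mix: 250 nM and 500 nM) in 50 mM Tris pH 8.0, 300 mM NaCl, 1 mM TCEP. Glutathione donor and nickel acceptor beads; 1 h, 37 °C, dark.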
CtBP-E1A blk – CtBP/E1A binding inhibition; activity change, % (no concentration beside the values); AlphaScreen GST-E1A/His-CtBP binding, 1536-well; stronger effect = lower value; AID 651724; actives 0.49% (n = 340,000); in the data active means activity change below about -65%; inconclusive means mostly about -30% to -63%
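GST-E1A and His-tagged CtBP (125 nM each as 5X stock) were preincubated with pin-transferred compound for 2 h at 37 °C in the dark, then glutathione donor and nickel acceptor beads were added for 1 h before AlphaScreen reading.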
TDP1 block – blocks human tyrosyl-DNA phosphodiesterase 1 | AID 485290 | Potency, µM (top dose mostly 130 µM), without a hit: top-dose activity change, negative = inhibition, most hits filed as inhibitors | actives 0.28% (n = 350,000) | recombinant TDP1, AlphaScreen DNA substrate cleavage | Q9NUW8; further: potency means the concentration at half of the fitted maximal effect; nearly all actives have a fitted effect of over 40% in size
Target sequence (Q9NUW8 whole entry, looked up): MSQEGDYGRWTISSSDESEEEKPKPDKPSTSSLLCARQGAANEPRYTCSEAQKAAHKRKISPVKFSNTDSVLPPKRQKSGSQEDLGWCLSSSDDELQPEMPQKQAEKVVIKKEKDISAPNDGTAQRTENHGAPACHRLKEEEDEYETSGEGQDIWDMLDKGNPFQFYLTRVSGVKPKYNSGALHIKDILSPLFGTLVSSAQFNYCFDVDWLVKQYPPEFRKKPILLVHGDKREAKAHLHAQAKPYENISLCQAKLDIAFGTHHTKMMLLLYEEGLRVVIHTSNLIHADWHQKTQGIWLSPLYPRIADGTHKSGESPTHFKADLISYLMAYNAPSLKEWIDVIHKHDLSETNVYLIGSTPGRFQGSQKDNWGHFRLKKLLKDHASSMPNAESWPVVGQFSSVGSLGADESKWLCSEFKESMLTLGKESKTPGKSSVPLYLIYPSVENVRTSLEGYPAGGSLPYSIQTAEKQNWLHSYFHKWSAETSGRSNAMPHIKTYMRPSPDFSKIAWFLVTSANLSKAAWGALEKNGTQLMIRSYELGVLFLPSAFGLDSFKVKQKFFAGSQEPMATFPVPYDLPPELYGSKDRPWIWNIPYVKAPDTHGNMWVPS
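Here, a 5' biotin and 3' phosphotyrosine-FITC DNA oligonucleotide reports Tdp1 activity: intact substrate bridges AlphaScreen beads, while cleavage leaves a 3' phosphate and drops signal. All incubations at room temperature.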
* hit, by the source's call; ? = inconclusive; . = not tested or not shown; [ ] = another dose, or the depositor's remark. Unless noted, the call rests on the fitted dose curve; in most records, active means well fitted curve in the direction sought with a large enough effect; inconclusive means small, poorly fitted or top-dose-only effect, or another doubt; inactive means no such curve, though single readings can be large; an effect the other way counts as inactive or inconclusive. On the % scale 0 is the no-effect control and ±100 the full control effect.

SMILES | DT40 TDP1 CPT | IL1B secr inh | TDP1 cell noCPT | Six1-Eya2 inh | CtBP-E1A blk | TDP1 block
CCC1=C(c2ccc(C)cc2)S(=O)(=O)N=C1N1CCC(C(=O)Nc2ccccc2C(=O)OC)CC1 | ? | . | 18µM* | . | . | 10%
COc1ccc(C(=O)NNC(=O)C(=O)Nc2ccc(C)cc2)cc1 | -11% | -3 | ? | 6 | -2 | 0%
Cc1c(C(=O)Nc2ccc(S(=O)(=O)N(C)C3CCN(C)CC3)cc2)oc2ccccc12 | 21µM* | -52* | 18µM* | -5 | 0 | 1%
O=C1c2ccccc2S(=O)(=O)N1CCOc1ccccc1 | -3% | 5 | 3% | 13 | 6 | 0%
CCN(C(=O)COc1cc(=O)n(CC)c2ccccc12)c1cccc(Cl)c1 | 15µM* | -13 | ? | -2 | -3 | 9%
COc1ccccc1CN(Cc1ccco1)c1cnc(S(C)(=O)=O)nc1C(=O)Nc1ccccc1Cl | ? | . | ? | . | . | -1%
COc1cc(C(=O)OC(C)C(=O)Nc2ccc3c(c2)OCCO3)cc(OC)c1OC (stereo not drawn) | ? | 17 | ? | -20 | 1 | 0%
COC(C[C@@H]1O[C@H]1C(=O)COCc1ccccc1)OC | 16µM* | 15 | 21µM* | 0 | 2 | .
CCN1C(=O)[C@H]2[C@@H](c3ccc(OC)cc3)N[C@]3(CCCN(Cc4ccc(Br)cc4)C3=O)[C@H]2C1=O | -8% | 33 | 26µM* | 17 | 4 | .
COc1ccc(NC(=O)C(c2ccccc2)N2CCN(c3ccccn3)CC2)cc1Cl (stereo not drawn) | 23µM* | -17 | ? | -18 | -1 | 4%
CCCNC(=O)Cn1cnc2sc(C(=O)N3CCN(c4ccc(F)cc4)CC3)c(C)c2c1=O | -30% | -6 | -18% | -1 | 0 | -2%
COCCNc1c2c(c(C#N)c3nc4ccccc4n13)CCCC2 | 26µM* | 13 | 21µM* | -3 | 3 | 5%
O=C(Nc1ccc(Cl)cc1)Nc1nnc(CSc2ccc(Cl)cc2)s1 | 4.6µM* | -58* | 2.6µM* | 1 | 9 | 3%
Cn1ccc2c(-c3cncc4ccccc34)cc3c(c21)C1CCC3O1 (stereo not drawn) | ? | -13 | ? | 4 | -19 | .
COc1ccc(NS(=O)(=O)c2cc(C(=O)O)ccc2C)cc1 | -10% | 4 | -12% | -3 | -12 | 1%
O=C(O)CC/C(=N\Nc1ccc([N+](=O)[O-])cc1)c1ccccc1 | 5% | 7 | 7% | -9 | 5 | 6%
COC(=O)C1C(=O)NCC1c1ccccc1 (stereo not drawn) | -20% | 25 | 11% | 2 | -2 | 3%
CN(C)c1nc(NCc2ccccc2)nc(SCC(=O)Nc2ccc(Cl)c(Cl)c2)n1 | 21µM* | 0 | ? | -5 | -1 | 0%
CS(=O)(=O)NN1C(=O)c2ccccc2NC1c1c[nH]c2ccccc12 (stereo not drawn) | 4% | 26 | 1% | -4 | -4 | 3%
O=C(Nc1cccc(C(F)(F)F)c1)Nc1ccc2snnc2c1 | 3.7µM* | . | 5.2µM* | . | . | -3%
COc1ccc(CNC(=O)c2cc3c(=O)n(Cc4ccco4)ccc3nc2C)cc1 | -24% | . | -17% | . | . | 3%
CCCCc1nc2c(c3c1C[C@H](C)OC3)CN(S(=O)(=O)c1ccc3c(c1)OCCN3C)CC2 | . | . | . | . | . | 11%[21 µM]
Cc1cc(NCCCn2ccnc2)n2nc(-c3ccc(F)cc3)cc2n1 | -19% | -61* | -25% | -13 | 11 | 11%
Cc1ccc(NC(=O)CCCC(=O)O)c(-c2nc3ccccc3[nH]c2=O)c1 | -11% | 20 | 19% | 3 | -8 | -3%
Cc1nc(Oc2ccc(S(=O)(=O)N3CCOCC3)cc2Cl)c2c3c(sc2n1)CCCC3 | ? | -52* | ? | -10 | -6 | 1%
SMILES | DT40 TDP1 CPT | IL1B secr inh | TDP1 cell noCPT | Six1-Eya2 inh | CtBP-E1A blk | TDP1 block
O=C(Sc1cccc2cccnc12)c1ccccc1Br | . | . | . | . | . | -6%
CC1(C)Cc2ccccc2C(Nn2cnnc2)=N1 | -1% | -4 | -8% | 4 | 9 | 6%
COc1cccc(CNCCSc2nnnn2-c2ccccc2)c1OC | ? | . | 23µM* | . | . | 7%
COc1cccc(/C=N/NC(=O)CNC(=O)COc2ccccc2)c1O | 6.5µM* | 180 | 7.3µM* | -83* | ? | .
NC(=O)C1CCN(c2ncnc3c(-c4ccccc4)nsc23)CC1 | -3% | ? | -4% | -6 | -1 | -1%
O=C(OCCCN1CCCCC1)c1ccc(O)cc1 | 1% | 19 | 8% | -3 | -3 | 1%
Cn1c(CO)nc2c3ccccc3ccc21 | -4% | 2 | -7% | -10 | 7 | .
COc1cccc(C2=NN(C(=O)c3cccs3)C(O)(C(F)(F)F)C2)c1 (stereo not drawn) | ? | -72* | 18µM* | -4 | 0 | 3%
Cc1cccc2cc(COC(=O)c3cccnc3)c(=O)[nH]c12 | -16% | 0 | -1% | -13 | -3 | 2%
CCN(CC)CCCNC(=O)C1CCN(S(=O)(=O)CC)CC1 | -3% | . | -6% | . | . | -3%
CS(=O)(=O)c1ncc(N(Cc2ccco2)Cc2cccs2)c(C(=O)Nc2ccccc2F)n1 | ? | . | 21µM* | . | . | 5%
COc1ccc(C2/C=C\CN(S(=O)(=O)c3ccc(C)cc3)CC(=O)N2Cc2cccc(F)c2)cc1 (stereo not drawn) | 15µM* | 27 | ? | -3 | 0 | 1%[56.1 µM]
O=C(C[C@@H]1C/C=C\CC[C@@H](Cc2ccc(F)cc2)C(=O)OC[C@@H]2CCCN2C1=O)NCCO | -4% | 16 | ? | 4 | 2 | -2%
Nc1cc2cccnc2cc1Cl | -14% | 5 | 3% | -8 | ? | .
O=C(COC(=O)c1cccs1)Nc1ccccc1 | -6% | -1 | -9% | 22 | 0 | -2%
O=C(CC1C(=O)NCCN1Cc1ccccc1C(F)(F)F)NCCN1CCCCC1=O (stereo not drawn) | 2% | 5 | 2% | 5 | . | 2%
CC(C)OC(=O)c1cccc(C(=O)Nc2cccc(NC(=O)c3cccc(C(=O)OC(C)C)n3)n2)n1 | ? | 57 | 2.1µM* | -2 | 0 | 2%
Cc1cccc(N2C(=O)CC(N(O)c3ccccc3)C2=O)c1 (stereo not drawn) | ? | -8 | ? | 1 | -12 | 2%
